# Data: PubChem BioAssay (NCI)
# “And” between values parts separate entries of the source, which are not always exact repeats. Identical values can stand only once. Compounds without any hit were thinned out: in the full panel of roughly 79,000, 15% have a hit. Values without a mark were called inactive. The source made the active and inactive calls. No stated cut-off is given here; in the data, active means growth inhibition above about 70%; inactive means the rest.
# Key:
# [1] = NCI Yeast Anticancer Drug Screen. Data for the rad52 strain (AID 147);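 further: 0% = growth of vehicle-treated control cultures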; conditions: S. cerevisiae rad52 mutant growth inhibition, hits give high values
# Procedure, shortened: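 Yeast strain carrying a DNA damage repair alteration was exposed to test compounds. Growth inhibition was measured relative to vehicle-treated controls.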
# [2] = NCI Yeast Anticancer Drug Screen. Data for the wt1 strain (AID 149);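 further: 0% = growth of vehicle-treated wt1 cultures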; conditions: S. cerevisiae wt1 strain (SPY 50644) growth inhibition, hits give high values
# Procedure, shortened: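 wt1 strain grown with compound or vehicle; inhibition taken from the growth difference.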
# [3] = NCI Yeast Anticancer Drug Screen. Data for the rad50EPP+ strain (AID 151);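 further: 0% = growth of vehicle-treated control cultures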; conditions: S. cerevisiae rad50 mutant strain, hits give high values
# Procedure, shortened: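 Yeast strain carrying rad50 alteration (rad50EPP+) exposed to compounds; growth inhibition measured relative to vehicle-treated controls.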
# [4] = NCI Yeast Anticancer Drug Screen. Data for the mgt1 strain (AID 153); conditions: S. cerevisiae mgt1 mutant growth inhibition, hits give high values
# Procedure, shortened: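 Yeast mgt1 strain (DNA repair/cell-cycle alteration panel) exposed to compounds; growth inhibition measured relative to vehicle-treated controls.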
# [5] = NCI Yeast Anticancer Drug Screen. Data for the rad50 strain (AID 155);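 further: 0% = growth of vehicle-only cultures of the same strain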; conditions: S. cerevisiae rad50 strain growth inhibition, hits give high values
# Procedure, shortened: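 DNA repair mutant yeast, compound exposure, growth read-out; inhibition is taken relative to vehicle.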
# [6] = NCI Yeast Anticancer Drug Screen. Data for the mec2-1 strain (AID 157); conditions: S. cerevisiae mec2-1 strain, hits give high values
# Procedure, shortened: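 mec2-1 yeast strain, carrying an alteration in DNA damage repair or cell cycle control, was exposed to compounds; growth inhibition was measured relative to vehicle-treated controls.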
# [7] = NCI Yeast Anticancer Drug Screen. Data for the rad14 strain (AID 159);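 further: 0% = growth of vehicle-treated control cultures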; conditions: S. cerevisiae rad14 strain growth inhibition, hits give high values
# Procedure, shortened: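 DNA repair-defective yeast, compound-exposed; % growth inhibition derived by comparison with vehicle-treated controls.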
# [8] = NCI Yeast Anticancer Drug Screen. Data for the sgs1 mgt1 strain (AID 161);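 further: 0% = growth of cultures given vehicle only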; conditions: S. cerevisiae sgs1 mgt1 strain, hits give high values
# Procedure, shortened: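 Yeast cells carrying a defined DNA-repair defect were exposed to test compounds. Growth inhibition was measured relative to vehicle-treated controls.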
# [9] = NCI Yeast Anticancer Drug Screen. Data for the cln2 rad14 strain (AID 165);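 further: 0% = growth equal to vehicle treated cultures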; conditions: S. cerevisiae cln2 rad14 strain, hits give high values
# Procedure, shortened: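 Yeast carrying cln2 and rad14 alterations (cell cycle control and DNA damage repair) were exposed to compounds. Growth inhibition was measured against vehicle-treated controls.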
# [10] = NCI Yeast Anticancer Drug Screen. Data for the wt2 strain (AID 169);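 further: 0% = growth of vehicle-treated yeast cultures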; conditions: S. cerevisiae wt2 strain growth inhibition, hits give high values
# Procedure, shortened: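 Yeast cells were exposed to test compounds, and growth inhibition was measured relative to vehicle-treated controls.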
# [11] = NCI Yeast Anticancer Drug Screen. Data for the sgs1 strain (AID 173);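 further: 0% = growth of vehicle-only control cultures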; conditions: S. cerevisiae sgs1 mutant, hits give high values
# Procedure, shortened: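 Yeast mutant strains carrying defined defects in DNA damage repair or cell cycle control were exposed to test compounds. Growth inhibition was scored against vehicle-treated controls.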
# [12] = NCI Yeast Anticancer Drug Screen. Data for the mlh1 rad18 strain (AID 175); conditions: S. cerevisiae mlh1 rad18 strain growth inhibition, hits give high values
# Procedure, shortened: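 Growth inhibition of the yeast strain was measured after compound exposure and expressed relative to vehicle-treated controls. The strain carries defined defects in DNA damage repair.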
# [13] = NCI Yeast Anticancer Drug Screen. Data for the rad18 strain (AID 177); conditions: S. cerevisiae rad18 mutant growth inhibition, hits give high values
# Procedure, shortened: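 Yeast carrying a defined DNA damage repair alteration were exposed to compounds. Growth inhibition was expressed relative to vehicle-treated controls.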
# [14] = NCI Yeast Anticancer Drug Screen. Data for the CLN2oe strain (AID 163);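 further: 0% = growth of vehicle-only control cultures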; conditions: S. cerevisiae CLN2oe strain, hits give high values
# Procedure, shortened: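 Yeast cells carrying a defined cell-cycle control alteration were exposed to test compounds. Growth inhibition was scored against vehicle-treated control cultures.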
# [15] = NCI Yeast Anticancer Drug Screen. Data for the bub3 strain (AID 167); conditions: S. cerevisiae bub3 mutant strain, hits give high values
# Procedure, shortened: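 In this screen, a yeast mutant lacking normal mitotic checkpoint function is challenged with compound. Relative growth versus vehicle gives the inhibition value.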
# [16] = NCI Yeast Anticancer Drug Screen. Data for the mlh1 strain (AID 171);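 further: 0% = growth of vehicle-treated control cultures of the same strain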; conditions: S. cerevisiae mlh1 strain growth inhibition, hits give high values
# Procedure, shortened: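 Yeast carrying a defined genetic alteration in DNA damage repair or cell cycle control were exposed to test compounds. Growth inhibition was measured relative to vehicle-treated controls.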
# [17] = at 5.0 µM (retest, dose inferred, filed as 0.5)
# [18] = at 50.0 µM (retest, dose inferred, filed as 5.0)
smiles,measurement,setting,value
COc1cc(/C=C2\CCC/C(=C\c3ccc(O)c(OC)c3)C2=O)ccc1O,growth inhibition,[1]; at 1.2 µM,-6%
same,growth inhibition,[1]; at 3.7 µM,-6%
same,growth inhibition,[1]; at 11.0 µM,9%
same,growth inhibition,[1]; at 33.0 µM,11%
same,growth inhibition,[1]; at 100.0 µM,4%
same,growth inhibition,[2]; at 1.2 µM,1%
same,growth inhibition,[2]; at 3.7 µM,10%
same,growth inhibition,[2]; at 11.0 µM,15%
same,growth inhibition,[2]; at 33.0 µM,12%
same,growth inhibition,[2]; at 100.0 µM,15%
same,growth inhibition,[3]; at 1.2 µM,0%
same,growth inhibition,[3]; at 3.7 µM,-2%
same,growth inhibition,[3]; at 11.0 µM,24%
same,growth inhibition,[3]; at 33.0 µM,22%
same,growth inhibition,[3]; at 100.0 µM,15%
same,growth inhibition,[4]; at 1.2 µM,0%
same,growth inhibition,[4]; at 3.7 µM,-1%
same,growth inhibition,[4]; at 11.0 µM,1%
same,growth inhibition,[4]; at 33.0 µM,0%
same,growth inhibition,[4]; at 100.0 µM,-3%
same,growth inhibition,[5]; at 1.2 µM,-30%
same,growth inhibition,[5]; at 3.7 µM,-9%
same,growth inhibition,[5]; [17],13%
same,growth inhibition,[5]; at 11.0 µM,-7%
same,growth inhibition,[5]; at 33.0 µM,-7%
same,growth inhibition,[5]; [18],12%
same,growth inhibition,[5]; at 50.0 µM,2.8% and 9.55%
same,growth inhibition,[5]; at 100.0 µM,8%
same,growth inhibition,[6]; at 1.2 µM,-1%
same,growth inhibition,[6]; at 3.7 µM,0%
same,growth inhibition,[6]; [17],4%
same,growth inhibition,[6]; at 11.0 µM,1%
same,growth inhibition,[6]; at 33.0 µM,0%
same,growth inhibition,[6]; [18],15%
same,growth inhibition,[6]; at 50.0 µM,-13.1% and 63.1%
same,growth inhibition,[6]; at 100.0 µM,0%
same,growth inhibition,[7]; at 1.2 µM,5%
same,growth inhibition,[7]; at 3.7 µM,-3%
same,growth inhibition,[7]; at 11.0 µM,12%
same,growth inhibition,[7]; at 33.0 µM,4%
same,growth inhibition,[7]; at 100.0 µM,5%
same,growth inhibition,[8]; [17],8%
same,growth inhibition,[8]; [18],57%
same,growth inhibition,[8]; at 50.0 µM,-12.4% and 59.1%
same,growth inhibition,[9]; [17],-4%
same,growth inhibition,[9]; [18],6%
same,growth inhibition,[9]; at 50.0 µM,1.65% and 9.95%
same,growth inhibition,[10]; at 1.2 µM,6%
same,growth inhibition,[10]; at 3.7 µM,16%
same,growth inhibition,[10]; at 11.0 µM,22%
same,growth inhibition,[10]; at 33.0 µM,27%
same,growth inhibition,[10]; at 100.0 µM,18%
same,growth inhibition,[11]; at 1.2 µM,-15%
same,growth inhibition,[11]; at 3.7 µM,-10%
same,growth inhibition,[11]; at 11.0 µM,3%
same,growth inhibition,[11]; at 33.0 µM,5%
same,growth inhibition,[11]; at 100.0 µM,-6%
same,growth inhibition,[12]; [17],-3%
same,growth inhibition,[12]; [18],6%
same,growth inhibition,[12]; at 50.0 µM,-13.2% and 11.4%
same,growth inhibition,[13]; at 1.2 µM,-7%
same,growth inhibition,[13]; at 3.7 µM,5%
same,growth inhibition,[13]; at 11.0 µM,3%
same,growth inhibition,[13]; at 33.0 µM,1%
same,growth inhibition,[13]; at 100.0 µM,-7%
CCCCCCN(CCCCCC)CC(O)c1ccnc2ccc(OC)cc12 (stereo not given),growth inhibition,[1]; at 1.2 µM,0%
same,growth inhibition,[1]; at 3.7 µM,-2%
same,growth inhibition,[1]; at 11.0 µM,-5%
same,growth inhibition,[1]; at 33.0 µM,-7%
same,growth inhibition,[1]; at 100.0 µM,66%
same,growth inhibition,[2]; at 1.2 µM,-1%
same,growth inhibition,[2]; at 3.7 µM,-3%
same,growth inhibition,[2]; at 11.0 µM,-5%
same,growth inhibition,[2]; at 33.0 µM,-7%
same,growth inhibition,[2]; at 100.0 µM,15%
same,growth inhibition,[3]; at 1.2 µM,-4%
same,growth inhibition,[3]; at 3.7 µM,-2%
same,growth inhibition,[3]; at 11.0 µM,-2%
same,growth inhibition,[3]; at 33.0 µM,-5%
same,growth inhibition,[3]; at 100.0 µM,-8%
same,growth inhibition,[4]; at 1.2 µM,1%
same,growth inhibition,[4]; at 3.7 µM,2%
same,growth inhibition,[4]; at 11.0 µM,0%
same,growth inhibition,[4]; at 33.0 µM,-3%
same,growth inhibition,[4]; at 100.0 µM,74% (active)
same,growth inhibition,[5]; at 1.2 µM,1%
same,growth inhibition,[5]; at 3.7 µM,1%
same,growth inhibition,[5]; [17],-9%
same,growth inhibition,[5]; at 11.0 µM,-1%
same,growth inhibition,[5]; at 33.0 µM,-3%
same,growth inhibition,[5]; [18],27%
same,growth inhibition,[5]; at 50.0 µM,-10.1%
same,growth inhibition,[5]; at 100.0 µM,69%
same,growth inhibition,[6]; at 1.2 µM,2%
same,growth inhibition,[6]; at 3.7 µM,-1%
same,growth inhibition,[6]; [17],-5%
same,growth inhibition,[6]; at 11.0 µM,1%
same,growth inhibition,[6]; at 33.0 µM,2%
same,growth inhibition,[6]; [18],18%
same,growth inhibition,[6]; at 50.0 µM,1.15%
same,growth inhibition,[6]; at 100.0 µM,67%
same,growth inhibition,[7]; at 1.2 µM,-2%
same,growth inhibition,[7]; at 3.7 µM,-3%
same,growth inhibition,[7]; at 11.0 µM,-4%
same,growth inhibition,[7]; at 33.0 µM,-5%
same,growth inhibition,[7]; at 100.0 µM,63%
same,growth inhibition,[8]; [17],-9%
same,growth inhibition,[8]; [18],49%
same,growth inhibition,[8]; at 50.0 µM,74.5% (active)
same,growth inhibition,[14]; at 1.2 µM,6%
same,growth inhibition,[14]; at 3.7 µM,1%
same,growth inhibition,[14]; at 11.0 µM,-1%
same,growth inhibition,[14]; at 33.0 µM,1%
same,growth inhibition,[14]; at 100.0 µM,36%
same,growth inhibition,[15]; at 1.2 µM,5%
same,growth inhibition,[15]; at 3.7 µM,5%
same,growth inhibition,[15]; [17],-1%
same,growth inhibition,[15]; at 11.0 µM,6%
same,growth inhibition,[15]; at 33.0 µM,4%
same,growth inhibition,[15]; [18],40%
same,growth inhibition,[15]; at 50.0 µM,26.6%
same,growth inhibition,[15]; at 100.0 µM,61%
same,growth inhibition,[10]; at 1.2 µM,-1%
same,growth inhibition,[10]; at 3.7 µM,-4%
same,growth inhibition,[10]; at 11.0 µM,-5%
same,growth inhibition,[10]; at 33.0 µM,-5%
same,growth inhibition,[10]; at 100.0 µM,68%
same,growth inhibition,[16]; at 1.2 µM,-1%
same,growth inhibition,[16]; at 3.7 µM,-3%
same,growth inhibition,[16]; at 11.0 µM,-3%
same,growth inhibition,[16]; at 33.0 µM,-4%
same,growth inhibition,[16]; at 100.0 µM,74% (active)
same,growth inhibition,[11]; at 1.2 µM,-3%
same,growth inhibition,[11]; at 3.7 µM,-2%
same,growth inhibition,[11]; at 11.0 µM,-3%
same,growth inhibition,[11]; at 33.0 µM,-3%
same,growth inhibition,[11]; at 100.0 µM,79% (active)
same,growth inhibition,[12]; [17],-3%
same,growth inhibition,[12]; [18],14%
same,growth inhibition,[12]; at 50.0 µM,38.1%
